Screening data from PubChem BioAssay.
Shiga inhibitor = inhibitors of Shiga toxin in Vero cells. Vero cells, Shiga toxin protein synthesis inhibition reporter. inhibition, % at 38.7 µM. 290,000 tested, 9.2% active; in the data active = inhibition mostly above about 28%, no sharp cut-off; inactive = mostly below about 43%
NS1 inh = blocks influenza NS1 protein function | Potency, µM (series often up to 46.1 µM) | 270,000 tested, 0.4% active; calls by dose curve; note: actives are rising curves; nearly all actives have a fitted effect of over 50% in size
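Recovery from NS1-induced slow growth read by OD600 in budding yeast switched to galactose assay medium (pH 6.0, -URA) at 1:100 dilution. Compound 23 nl per well; the matching strain lacking NS1 serves as control.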
CHX counter = affects cycloheximide protein synthesis inhibition readout, counter-screen | 300,000 tested, 12% active | cell reporter, cycloheximide protein synthesis inhibition counterscreen | max response, %; in the data active = max response mostly above about 13%, no sharp cut-off; inactive = mostly below about 14%; note: read at 38.3 µM for the half of the compounds with a filed dose
Pf growth 96h = P. falciparum growth inhibition at 96 hours; 320,000 tested, 6.9% active; Potency, µM (highest dose often 28.7 µM), usual class: inhibitors; P. falciparum luciferase reporter growth, 96 h
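Erythrocytes infected with luciferase-expressing P. falciparum were dispensed at 2% hematocrit and 0.05% parasitemia (final), then incubated with compounds 96 hours at 37 C in 5% CO2. Luminescence after detection reagent addition reported growth.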
Pf growth 48h = inhibits P. falciparum growth in the first generation, 48 h | Potency, µM (doses to about 28.7 µM), actives largely listed as inhibitors | AID 504832 | 310,000 tested, 5.9% active | P. falciparum luciferase growth in erythrocytes, 48 h
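In quantitative HTS format, infected erythrocytes bearing luciferase-reporter parasites were treated for a single generation at 37 C. Luminescence after adding detection reagent served as the growth measure.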
Sm TGR inh = S. mansoni TGR enzyme inhibition | Q962Y6 | purified TGR, DTNB reduction, TNB absorbance 405 nm | Potency, µM (highest dose often 114 µM), hits mostly inhibitors | 360,000 tested, 3% active | AID 485364; note: nearly all actives have a fitted effect of over 60% in size
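First, TGR (20 nM dispensed) and NADPH were mixed with compound. Second, a 15 min room-temperature incubation followed. Third, further NADPH and then DTNB were added to start the reaction. Finally, TNB absorbance was monitored kinetically.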
Each line names hits and unclear results; the compound was inactive in the other large screens. A selection: hits, their analogues and other compounds. The true share with any hit is near 21%. Unless noted, calls come from the whole dose curve; as a rule, active = well fitted curve in the direction sought with a large enough effect; inconclusive = small, poorly fitted or top-dose-only effect, or another doubt; inactive = no such curve, though single readings can be large; an effect the other way counts as inactive or inconclusive.

CCOc1ccc2nc3cc(NCc4ccc(OC)cc4)ccc3c(N)c2c1	Pf growth 96h 2.6µM, Pf growth 48h 2.3µM
CC(=O)N1CCN(c2ccc(NC(=O)c3cccc(Cl)c3Cl)cc2)CC1	Pf growth 48h inconclusive
CC(C)CCOP(=O)(c1ccccc1)c1ccccc1	Pf growth 96h inconclusive, Pf growth 48h 15µM
Cc1ccc(C)c(N2CCN(C(=O)C3CCN(S(=O)(=O)c4ccc5[nH]c(=O)oc5c4)CC3)CC2)c1	none (no result: Shiga inhibitor, NS1 inh, CHX counter, Pf growth 96h, Pf growth 48h)
COCCNC(=O)/C(C#N)=C/c1ccc(OCC(=O)NC2CCCCC2)cc1	none (no result: NS1 inh)
COc1ccc(N(C)C(=O)Nc2ccc3nsnc3c2)cc1	none (no result: Sm TGR inh)
COc1ccc(CCNC(=O)CCCCn2c(=O)c3ccccc3n(Cc3cccc(C)c3)c2=O)cc1OC	none (no result: Shiga inhibitor, NS1 inh, CHX counter, Pf growth 96h, Pf growth 48h)
CC(C)Sc1cc(N2CCCC2)nc(-c2ccc(F)cc2)n1	Pf growth 96h inconclusive, Pf growth 48h 13µM
CC(C)c1ccc(C(C)NCCS(=O)(=O)c2ccc(Cl)cc2)cc1 (stereo not drawn)	none
CN(C)c1ccc(NC(=O)c2ccc3nsnc3c2)cc1	Shiga inhibitor 160.0, NS1 inh inconclusive, CHX counter 46.1
Cc1cc(C)cc(CC2CC(=O)N(c3cc(C)on3)C2=O)c1 (stereo not drawn)	none
COCCN(C(=O)Cc1cccs1)C(C(=O)NC1CCCC1)c1cc(OC)c(OC)c(OC)c1 (stereo not drawn)	Shiga inhibitor 111, CHX counter 49
O=S(=O)(Nc1ccc(-c2cn3ccsc3n2)cc1)c1ccc2c(c1)OCCO2	Shiga inhibitor 68.9
Cc1csc(NC(=O)c2cc3ccccc3o2)n1	none (no result: Shiga inhibitor, NS1 inh, CHX counter)
Cc1c(-n2cc(C(=O)O)c(=O)c3cc(F)c(N4CCCC4)c(F)c32)c(=O)n(-c2ccccc2)n1C	none
CCCCNC(=O)C(CC)(ONc1ccccc1C(F)(F)F)c1ccccc1OC (stereo not drawn)	Pf growth 96h inconclusive, Pf growth 48h 10µM (no result: Shiga inhibitor, NS1 inh, CHX counter)
Cc1ccc(CN=Cc2[nH]c3ccc(Br)c(Cl)c3c2O)cc1	Pf growth 48h 3.3µM, Sm TGR inh 45µM (no result: Pf growth 96h)
O=C(O)c1ccc(S(=O)(=O)Nc2ccc3c(c2)OCCO3)cc1	Pf growth 96h inconclusive, Sm TGR inh 31.6µM
NC(N)=N/N=C\c1ccc(O)c(C(=O)O)c1	none (no result: Shiga inhibitor, CHX counter, Pf growth 96h, Pf growth 48h, Sm TGR inh)
CC(C#Cc1c([C@@H](C)Oc2ccccc2)nnn1Cc1ccccc1)Oc1ccccc1 (stereo partly drawn)	Pf growth 96h 9.3µM, Pf growth 48h 12µM, Sm TGR inh 7.9µM
COc1cc(NC(=O)CN(C)S(=O)(=O)c2ccc(-c3ccc(=O)[nH]n3)s2)cc(OC)c1	Pf growth 48h inconclusive, Sm TGR inh 32µM
Cc1cc2ncc(-c3cccs3)nc2cc1C	Shiga inhibitor 101, CHX counter 51
CCOC(=O)c1c(C)nc2c(C#N)cnn2c1C	none
O=C(O)c1cccc(S(=O)(=O)Nc2ccccc2C(=O)NCCc2ccccc2)c1	Shiga inhibitor 46.0, CHX counter 28.9
COc1cccc(CNC(=O)c2c(C)oc3nc(C)nc(N4CCOCC4)c23)c1	none (no result: Shiga inhibitor, NS1 inh, CHX counter, Pf growth 96h, Pf growth 48h)
Cc1cc2c3c(c1C)C1(C(=O)N3C(C)(C)CC2C)C(C#N)=C(N)Oc2n[nH]c(C)c21 (stereo not drawn)	Pf growth 48h inconclusive
O=S(=O)(c1ccc2c(c1)OCCO2)N1CCC(c2nc3ccc(Cl)cc3[nH]2)CC1	Pf growth 96h inconclusive, Pf growth 48h 12µM
Cc1ccc(NC(=O)Cn2cc(C(=O)c3cccs3)c3ccccc32)cc1C	none (no result: Shiga inhibitor, NS1 inh, CHX counter, Pf growth 96h, Pf growth 48h)
CCC(C(=O)Nc1ccccc1OC)n1nc(C)c2sc3ccccc3c2c1=O (stereo not drawn)	none (no result: Shiga inhibitor, NS1 inh, CHX counter, Pf growth 96h, Pf growth 48h)
CCOC(=O)N1CCC(N(CCN(C)C)C(=S)Nc2cc(C)cc(C)c2)CC1	none
O=C1CC(c2cc(-c3ccccc3)no2)C1	Shiga inhibitor 42, CHX counter 39
COc1ccc(C)cc1NC(=O)CN1CCN(S(=O)(=O)c2ccc(Cl)cc2)CC1	Pf growth 96h inconclusive, Pf growth 48h 11.7µM
Cc1cc(-n2c(C)cc(C(=O)CN3C(=O)NC4(CCCCCC4)C3=O)c2C)no1	Pf growth 48h 12µM
CCOCCCNC(=O)/C(C#N)=C/c1ccc([N+](=O)[O-])o1	Sm TGR inh 8.9µM (no result: NS1 inh)
O=C1OC2(O)C3C4C=CC(C4)C3C(=O)N2c2ccccc21 (stereo not drawn)	Pf growth 48h 2.3µM
CC(NC(=O)CSc1nc2c(c(C(F)(F)F)n1)CCc1ccccc1-2)c1ccccc1 (stereo not drawn)	Pf growth 48h 7.4µM
CCc1cccc(C)c1NC(=O)CSc1nc2c(c(=O)[nH]1)CCC2	none (no result: Shiga inhibitor, NS1 inh, CHX counter, Pf growth 96h, Pf growth 48h)
COc1ccc(N2CC(NC(=O)COc3ccc4ccccc4c3)CC2=O)cc1OC (stereo not drawn)	none (no result: Shiga inhibitor, NS1 inh, CHX counter, Pf growth 96h, Pf growth 48h)
N#C/C(=C/c1ccccc1[N+](=O)[O-])C(=O)NCc1ccco1	Pf growth 96h inconclusive
Cc1cc2c3c(c1)C1(C(=O)N3C(C)(C)CC2C)C(C#N)=C(N)Oc2n[nH]c(C)c21 (stereo not drawn)	Pf growth 48h 12µM (no result: Pf growth 96h)
CCCCn1c(N)c(N(C)C(=O)c2ccc(-n3cccn3)cc2)c(=O)[nH]c1=O	none (no result: Shiga inhibitor, NS1 inh, CHX counter)
Cc1cc(N=Nc2ccc(Cl)cc2)cc(CN2CCCC2)c1O	Pf growth 96h 0.29µM, Pf growth 48h 0.23µM, Sm TGR inh inconclusive
Cc1ccc(CONC(=O)c2ccccc2)cc1	Shiga inhibitor 67, CHX counter 40
CCOC(=O)c1c(C)[nH]c2cc(Br)c(O)cc12	Shiga inhibitor 65.5, CHX counter 38.1 (no result: Pf growth 96h, Pf growth 48h)
CCCCCCCCNC(=O)/C(C#N)=C/c1ccccc1[N+](=O)[O-]	Pf growth 96h inconclusive, Pf growth 48h 13µM
O=C(CSc1nccn1Cc1ccco1)Nc1ccc(OC(F)(F)F)cc1	none (no result: Shiga inhibitor, NS1 inh, CHX counter, Pf growth 96h, Pf growth 48h)
CC1CCN(C(=O)c2cc(-c3ccc4c(c3)OCO4)on2)CC1	Shiga inhibitor 41.4, CHX counter 27.5, Sm TGR inh inconclusive
Cc1ccc(N2CN(S(=O)(=O)c3cccc([N+](=O)[O-])c3)c3nc4ccccc4nc32)cc1	Pf growth 96h inconclusive, Sm TGR inh 45µM
COc1ccc(C(C(=O)NC2CCCCC2)N(Cc2cccs2)C(=O)Cc2c[nH]c3ccccc23)cc1OC (stereo not drawn)	Pf growth 96h inconclusive, Pf growth 48h 9.3µM
CCN(CC)C(=O)Oc1ccc2cc(Br)ccc2c1	Shiga inhibitor 123, CHX counter 28
CCCOP(=O)(OCCC)C(Nc1cccc(C(F)(F)F)c1)c1ccc(C)cc1 (stereo not drawn)	Pf growth 96h 11.7µM, Pf growth 48h inconclusive
CC(NC(=O)/C(C#N)=C/c1cccs1)c1ccccc1 (stereo not drawn)	none (no result: NS1 inh)
O=C(Nc1nnc(-c2ccc3c(c2)CCCC3)o1)c1ccc(Cl)cc1Cl	none
CCOc1ccc(S(=O)(=O)N2CCCC(C(=O)NCc3cccnc3)C2)cc1Cl (stereo not drawn)	Pf growth 96h inconclusive
COc1ccc(NC(=O)Cn2c(=O)oc3cc(Cl)ccc32)c(OC)c1	Pf growth 96h inconclusive
O=C(Nc1cccc(C(F)(F)F)c1)C1CCCN(S(=O)(=O)c2cccc3nsnc23)C1 (stereo not drawn)	none (no result: Shiga inhibitor, NS1 inh, CHX counter, Pf growth 96h, Pf growth 48h)
COc1cc(C#Cc2c(-c3cncn3C)n(C)c3ccc(-c4cnc(OC)nc4)cc23)cc(OC)c1	Pf growth 96h 2.6µM, Pf growth 48h inconclusive, Sm TGR inh inconclusive (no result: Shiga inhibitor, NS1 inh, CHX counter)
